Experimental data published in PubChem BioAssay (Tox21).
Results filed as inconclusive are left out. Activity calls are given as the source filed them. Unless noted, calls come from the whole dose curve; as a rule, active = well fitted curve in the direction sought with a large enough effect in the repeat runs; inconclusive = weak or mixed curves; inactive = no such curve, though single readings can be large; an effect the other way counts as inactive or inconclusive.

Experiments:
[1] = qHTS assay to identify small molecule agonists of H2AX (AID 1224845; active = well fitted activation curve with a large enough effect in the signal ratio in the repeat runs, not every such curve was filed as active; the % refers to the signal ratio)
Procedure, shortened: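 Wild-type CHO-K1 cells plated overnight, then exposed 3 hr at 37C to compounds at 15 concentrations (0.76% DMSO). Lysed, then HTRF anti-pH2AX(S139)-cryptate/anti-H2AX-d2 detection after 24 hr at room temperature; emissions 665 and 620 nm.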

[2] = qHTS assay to identify small molecule agonists of the hypoxia (HIF-1) signaling pathway (AID 1224846; active = well fitted activation curve with a large enough effect in the signal ratio in the repeat runs, not every such curve was filed as active; the % refers to the signal ratio)
Procedure, shortened: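 Measured by blue/green FRET after loading CCF4-AM: beta-lactamase expressed from a hypoxia response element in ME-180 cells. Test agents were delivered in DMSO and left 17 hrs; cells had been plated 5 hrs earlier in low-serum (0.5% dialyzed FBS) medium.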

[3] = qHTS assay to identify small molecule agonists of H2AX - cell viability counter screen (AID 1224847; calls by dose curve; note: top concentration of the series differs between compounds; nearly all actives have a fitted effect of over 30% in size)
Procedure, shortened: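 After overnight plating of 1000 CHO-K1 cells per well, a 15-concentration compound series was applied for 3 hr at 37C. Luminescence from CellTiter-Glo, read following 30 min at room temperature, reflected cell viability.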

[4] = qHTS assay to identify small molecule antagonists of the estrogen related receptor (ERR) signaling pathway from Tox21 library (AID 1224848); note: nearly all actives have a fitted effect of over 50% in size
Procedure, shortened: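 Cells: ERR line, 2,000/well; 6 h preincubation 37 C/5% CO2. Cpd in DMSO via pin tool; 18 h, 37 C. ONE-Glo, 30 min RT, luminescence.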

[5] = qHTS assay to identify small molecule agonists of the estrogen related receptor (ERR) signaling pathway from Tox21 library (AID 1224849; calls by dose curve; note: nearly all actives have a fitted effect of over 15% in size); conditions: ERR reporter cell line, ONE-Glo luciferase, 18 h
Procedure, shortened: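 We plated ERR reporter cells, waited 6 h, added compounds in DMSO by pin tool and incubated them 18 h at 37 C. ONE-Glo was then added and luminescence read after 30 min.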

[6] = qHTS RealTime-Glo MT Cell Viability Assay in HEK293 cells - 32 hour (AID 1224868); note: top concentration of the series differs between compounds; nearly all actives have a fitted effect of over 50% in size
Procedure, shortened: (§1)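 Tox21 10K qHTS, HEK293, 600 cells/well, RealTime-Glo reagent co-dispensed with cells; 5 h preincubation, compound by pintool, 37 C, luminescence at 0–40 h.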

[7] = A CellTox Green Cytotoxicity Assay to monitor cytotoxicity in HEK293 cells - 0 hour (AID 1224869); note: nearly all actives have a fitted effect of over 50% in size
Procedure, shortened: (§2)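 Each value comes from one timepoint of a single continuous run in which HEK293 cells with CellTox Green were exposed to compound for up to 40 h at 37 C, dye fluorescence rising with cell death.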

[8] = qHTS RealTime-Glo MT Cell Viability Assay in HepG2 cells - 40 hour (AID 1224870); note: nearly all actives have a fitted effect of over 50% in size
Procedure, shortened: (§3)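 HepG2 cells mixed with RealTime-Glo MT reagents (NanoLuc plus cell-permeant prosubstrate) were seeded at 600 cells/well, incubated 5 h at 37 C/5% CO2, then pinned with compounds in DMSO; nonlytic luminescence tracked viability during 40 h treatment.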

[9] = A CellTox Green Cytotoxicity Assay to monitor cytotoxicity in HEK293 cells - 40 hour (AID 1224871); note: nearly all actives have a fitted effect of over 45% in size
Procedure, shortened: as §2

[10] = qHTS RealTime-Glo MT Cell Viability Assay in HEK293 cells - 16 hour (AID 1224872)
Procedure, shortened: as §1

[11] = qHTS RealTime-Glo MT Cell Viability Assay in HepG2 cells - 8 hour (AID 1224873); note: nearly all actives have a fitted effect of over 55% in size
Procedure, shortened: as §3

[12] = qHTS RealTime-Glo MT Cell Viability Assay in HEK293 cells - 40 hour (AID 1224874); conditions: RealTime-Glo luminescence; max response: stronger effect = lower value; note: nearly all actives have a fitted effect of over 50% in size
Procedure, shortened: (§4)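 qHTS format; HEK293 cells with NanoLuc/prosubstrate reagent, 37 C/5% CO2 for 5 h pre-dosing; compounds 23 nL in DMSO; luminescence at each time point reflects viable cells.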

[13] = A CellTox Green Cytotoxicity Assay to monitor cytotoxicity in HEK293 cells - 24 hour (AID 1224875); note: nearly all actives have a fitted effect of over 45% in size
Procedure, shortened: as §2

[14] = A CellTox Green Cytotoxicity Assay to monitor cytotoxicity in HepG2 cells - 16 hour (AID 1224876); note: nearly all actives have a fitted effect of over 45% in size
Procedure, shortened: (§5)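 Continuous culture of HepG2 cells with a membrane-impermeant DNA dye; rising fluorescence marks dead cells. Compound exposure lasted up to 40 h at 37 C, with reads every 8 h from 0 h.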

[15] = qHTS RealTime-Glo MT Cell Viability Assay in HepG2 cells - 32 hour (AID 1224877); note: nearly all actives have a fitted effect of over 55% in size
Procedure, shortened: (§6)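 Cells + NanoLuc/prosubstrate dispensed (600 cells/well) → 5 h at 37 C/5% CO2 → compounds in DMSO transferred → 40 h incubation at 37 C, luminescence read at 0, 8, 16, 24, 32, 40 h.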

[16] = A CellTox Green Cytotoxicity Assay to monitor cytotoxicity in HepG2 cells - 24 hour (AID 1224878); note: nearly all actives have a fitted effect of over 45% in size
Procedure, shortened: as §5

[17] = A CellTox Green Cytotoxicity Assay to monitor cytotoxicity in HepG2 cells - 40 hour (AID 1224879); note: nearly all actives have a fitted effect of over 40% in size; note: potency is the fitted concentration of half-maximal effect
Procedure, shortened: as §5

[18] = qHTS RealTime-Glo MT Cell Viability Assay in HEK293 cells - 0 hour (AID 1224880)
Procedure, shortened: as §4

[19] = A CellTox Green Cytotoxicity Assay to monitor cytotoxicity in HEK293 cells - 32 hour (AID 1224881); note: nearly all actives have a fitted effect of over 40% in size
Procedure, shortened: as §2

[20] = qHTS RealTime-Glo MT Cell Viability Assay in HepG2 cells - 24 hour (AID 1224867); note: nearly all actives have a fitted effect of over 50% in size
Procedure, shortened: as §6
% is set by controls: 0 for no effect and ±100 for the full control effect.

COc1cc(C(=S)N2CCOCC2)ccc1O
inactive: Potency [1] | Potency [2] | Potency [3] | Potency [4] | activity change, positive = activation ([5]; at 42.5 µM (top of the series)) -0.619% | Potency [6] | Potency [7] | Potency [8] | Potency [9] | Potency [10] | Potency [11] | max response [12] 0.473% | Potency [13] | Potency [14] | Potency [15] | Potency [16] | Potency [17] | Potency [18] | Potency [19]

CC(C)CCOC(=O)c1ccc(N(C)C)cc1
active: activity change, positive = activation ([5]; at 42.5 µM (top of the series)) 81.2% | Potency [17] 1.9 µM
inactive: Potency [1] | Potency [2] | Potency [3] | Potency [4] | Potency [6] | Potency [7] | Potency [8] | Potency [9] | Potency [10] | max response [12] 3.04% | Potency [13] | Potency [14] | Potency [15] | Potency [16] | Potency [18] | Potency [19]

c1cnc2cc3c(cc2n1)C1CNCC3C1
inactive: Potency [1] | Potency [2] | Potency [3] | Potency [4] | activity change, positive = activation ([5]; at 42.5 µM (top of the series)) 1.11% | Potency [20] | Potency [7] | Potency [8] | Potency [9] | Potency [10] | max response [12] 11% | Potency [13] | Potency [14] | Potency [15] | Potency [16] | Potency [17] | Potency [18] | Potency [19]

CCN1CCCC1CNC(=O)c1cc(S(=O)(=O)CC)c(N)cc1OC (configuration not stated)
inactive: Potency [1] | Potency [2] | Potency [3] | Potency [4] | activity change, positive = activation ([5]; at 42.5 µM (top of the series)) 2.19% | Potency [20] | Potency [6] | Potency [7] | Potency [8] | Potency [9] | Potency [10] | Potency [11] | max response [12] 2.04% | Potency [13] | Potency [14] | Potency [15] | Potency [16] | Potency [18] | Potency [19]

O=C(O)c1cc(Cl)cc(Cl)c1
inactive: Potency [1] | Potency [2] | Potency [3] | Potency [4] | activity change, positive = activation ([5]; at 92.4 µM (top of the series)) -3.61% | Potency [6] | Potency [7] | Potency [8] | Potency [9] | Potency [10] | Potency [11] | max response [12] 8.11% | Potency [13] | Potency [14] | Potency [16] | Potency [17] | Potency [18] | Potency [19]
